Screening data as filed in PubChem BioAssay.
Most compounds without a hit are left out; they make up all but 2.4% or so of the library.
PP5 primary – blocks human protein phosphatase 5 activity; hit rate 0.18% among 320,000; inhibition, % at 6.7 µM; purified PP5c, OMFP substrate fluorescence; AID 1987;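 active means inhibition above the campaign's mean inhibition across all tested compounds plus 3 SD, cut at about 9.5% in these data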;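 further: 0% = DMSO only and 100% = 100 µM cantharidin control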
Target sequence (P53041 whole entry, looked up): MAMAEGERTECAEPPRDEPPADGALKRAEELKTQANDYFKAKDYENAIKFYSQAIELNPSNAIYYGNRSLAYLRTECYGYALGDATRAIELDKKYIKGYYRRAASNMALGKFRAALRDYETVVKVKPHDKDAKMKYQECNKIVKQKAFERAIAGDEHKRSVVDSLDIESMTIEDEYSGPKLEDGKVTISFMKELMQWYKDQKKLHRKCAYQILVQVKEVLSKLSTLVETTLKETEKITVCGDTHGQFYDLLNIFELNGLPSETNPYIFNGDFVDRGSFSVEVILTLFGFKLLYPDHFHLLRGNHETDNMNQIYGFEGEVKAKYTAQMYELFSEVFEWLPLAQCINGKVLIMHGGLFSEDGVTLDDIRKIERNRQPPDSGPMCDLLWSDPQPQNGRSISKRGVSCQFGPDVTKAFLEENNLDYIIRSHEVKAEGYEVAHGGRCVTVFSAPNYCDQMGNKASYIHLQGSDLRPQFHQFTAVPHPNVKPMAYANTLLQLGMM
PREPL inhibitor – inhibitors of human prolyl oligopeptidase-like enzyme PREPL; Q4J6C6; inhibition, % at 5.96 µM; hit rate 0.68% among 320,000; recombinant PREPL, fluorescence polarization activity-based probe; in the data active means inhibition above about 43%;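 further: 0% = enzyme with DMSO and 100% = wells lacking enzyme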
Rpn11 block – Rpn11 (human) deubiquitinase inhibition. human 26S proteasome, Ub4-pepOG fluorescence polarization; 20S core pre-blocked with epoxomicin. inhibition, % at 20 µM. hit rate 0.59% among 360,000. AID 588493;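 active means inhibition at 20 µM, scaled to each plate's controls, above about 33%, limit read from the data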
NadD inh – blocks S. aureus nicotinate mononucleotide adenylyltransferase; purified NadD enzyme, colorimetric absorbance read-out; inhibition, % at 20 µM; hit rate 0.78% among 360,000; AID 602399; in the data active means inhibition above about 26%
PP1 counter – counter-screen for PP5 inhibitors: inhibitors of human PP1-alpha; AID 2235; hit rate 0.9% among 320,000; purified PP1alpha, OMFP fluorescence; inhibition, % at 6.7 µM;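 active means inhibition above the mean inhibition of all tested compounds plus 3 SD, computed separately for each screening campaign, cut at about 15% in these data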
NadD conf – confirmation of Staphylococcus aureus NadD inhibitors. shares compounds with NadD inh. AID 624309. purified S. aureus NadD, colorimetric enzyme assay. inhibition, % at 20 µM. hit rate 13% among 2,000; in the data active means inhibition mostly above about 42%, no sharp cut-off; inactive means mostly below about 42%
* marks the source's active call; other numbers are inactive results; . = not tested or not shown.

SMILES	PP5 primary	PREPL inhibitor	Rpn11 block	NadD inh	PP1 counter	NadD conf
CCOC(=O)c1ccc(S(=O)(=O)N2CCN(C3CC(=O)N(c4ccccc4C(F)(F)F)C3=O)CC2)cc1 (stereo not drawn)	.	.	2	10	.	.
CC(C)(C)OC(=O)NCc1ccc(NC(=O)c2nc[nH]c2C(=O)NCCN(CCNC(=O)c2[nH]cnc2C(=O)Nc2ccc(CNC(=O)OC(C)(C)C)cc2)CCNC(=O)c2[nH]cnc2C(=O)Nc2ccc(CNC(=O)OC(C)(C)C)cc2)cc1	.	-16	3	43*	.	12
CC(C)(C)c1ccc(-c2cc(C(=O)NNC(=O)Nc3ccccc3)c3ccccc3n2)cc1	4	8	0	37*	8	24
Cc1ccc(C)c(NC(=O)COC(=O)c2ccc(S(=O)(=O)N3CCCCC3)cc2)c1	2	14	-6	31*	1	0
Clc1ccc(CCNc2ncnc3c2nnn3Cc2ccccc2)cc1	1	-4	2	4	0	.
CCOc1ccc(C(=O)OCC(=O)Nc2cccnc2Cl)cc1OCC	.	2	-5	-7	.	.
CCN(CC)S(=O)(=O)c1cccc(NC(=O)C2SC(=Nc3ccc(C)cc3C)C(C(=O)NCC3CCCO3)=C2N)c1 (stereo not drawn)	6	17	-2	37*	5	28
CC(Sc1ccc(Cl)cc1)C(=O)NNC(=O)c1ccco1 (stereo not drawn)	.	1	3	-8	.	.
COc1ccc(C2=NN(C(=O)CSc3nc(=O)n4cc(C)ccc4n3)C(c3ccc(C)cc3)C2)cc1 (stereo not drawn)	1	19	7	49*	2	15
Cc1ccccc1Nc1nc(-c2sc(NC(=O)c3ccco3)nc2C)cs1	4	15	22	32*	5	34
O=C(CNc1cccc2ccccc12)N/N=C/c1ccc(OC(=O)/C=C/c2ccco2)cc1	.	.	0	40*	.	13
COc1ccc(Cc2c(C3CCCCC3)nc3c(Cl)cc(C(F)(F)F)cn23)c(C)c1	.	.	.	31*	.	13
Cc1ccc(OCC(=O)Nc2ccc(N3CCCC3)cc2)cc1C	0	-4	6	32*	13	-8
O=C(NN=Cc1c(O)ccc2ccccc12)c1ccc2c(c1)OCO2	.	15	12	11	.	.
CCCCOc1ccc(-c2c(C(=O)Nc3ccccc3)c(C)[nH]c(=S)c2C#N)cc1	2	6	0	23	-1	.
CCOc1ccccc1-c1cc(C(=O)N/N=C/c2ccc3c(c2)OCO3)c2ccccc2n1	.	.	4	35*	.	12
CNc1cccc(-c2ccc(C(=O)N3CCOCC3)cc2)n1	.	.	2	5	.	.
Cc1nc2ccc(-c3nc4ccc(N)cc4[nH]3)cc2[nH]1	3	30	31	45*	0	20
CC(C)(C)S(=O)(=O)/C(C#N)=C/c1cccn1S(=O)(=O)c1ccccc1	.	.	1	-3	.	.
Cc1ccc(S(=O)(=O)/C(C#N)=C/c2c(N3CCN(Cc4ccccc4)CC3)nc3ccccn3c2=O)cc1	3	-15	.	47*	9	13
CCCCOc1ccc(-c2c(C#N)c(N)[nH]c(=S)c2C#N)cc1	5	7	7	31*	3	29
O=C1NC[C@H](Cc2ccc(O)cc2)N(C[C@@H]2CCCN2C[C@H](Cc2ccccc2)N2C[C@H](Cc3ccccc3)N(CC3CCCCCC3)C(=O)C2=O)C1=O	.	.	.	52*	.	43
COC(=O)C1=C(O)C(C(=O)OC)C(c2ccc(C)cc2)C(C#N)(C#N)C1c1ccc(C)cc1 (stereo not drawn)	0	1	-4	17	3	.
CCOc1ccc(-c2nnc(NC(=O)c3ccc(OCC(C)C)c(OC)c3)o2)cc1	0	2	-4	37*	4	5
NC(=O)[C@H]1CC2(CC(c3cccc(NC(=O)COc4ccc(Cl)cc4)c3)=NO2)CN1C(=O)c1ccc(Cl)cc1 (stereo partly drawn)	4	-3	-11	40*	3	28
SMILES	PP5 primary	PREPL inhibitor	Rpn11 block	NadD inh	PP1 counter	NadD conf
COc1ccc(/C=C2\SC(=S)N(CC(=O)NCCO)C2=O)cc1	0	-10	6	-2	-4	.
COc1ccc(N2CCN(C(=O)c3cccnc3)CC2)c([N+](=O)[O-])c1	0	8	5	-3	-1	.
CC(C)=C1SC(N2CCOCC2)=NC1=O	-1	-9	-2	-2	-2	.
Cc1onc(-c2c(F)cccc2Cl)c1C(O)c1ccc(F)cc1 (stereo not drawn)	0	-2	2	-2	-2	.
COC(=O)c1cc(NC(=O)CN(c2ccc(OC)cc2)S(=O)(=O)c2ccc(F)cc2)ccc1Cl	.	.	2	-6	.	.
CCCCCCc1cc2cc(C(=O)Nc3ccccc3)c(=O)oc2cc1O	-1	4	9	8	0	.
CCCOc1ccc(C(=O)NNC(=S)NC(=O)c2cc(-c3ccc(Cl)cc3)nc3ccccc23)cc1	2	3	22	79*	2	14
CCOC(=O)c1c(NC(=O)CSc2nc3cc(Cl)ccc3c(=O)n2Cc2ccco2)sc(C(=O)N(C)C)c1C	2	8	17	39*	12	8
CCc1ccc(N(CC(=O)NCc2ccco2)C(=O)CCC(=O)Nc2ccccn2)cc1	1	-12	-1	24*	-2	4
CC1=CC(=O)C=CC1=Nc1ccc(N(C)C)cc1	.	.	-4	6	.	.
O=C1CCCc2c1cc(-c1ccccc1)n2-c1ccc(O)cc1	0	4	3	2	3	.
O=C(NNc1nc(-c2ccccc2)c2cc(Br)ccc2n1)c1ccc(S(=O)(=O)N2CCCCC2)cc1	4	8	5	37*	13	25
CCCC[C@@H]1Cc2[nH][nH]c(=O)c2[C@H](c2ccc(C(C)C)cc2)O1	.	.	.	38*	.	6
Cn1[nH]c2c(c1=O)[C@H](c1ccc(F)cc1)O[C@H](CCc1ccccc1)C2	.	.	-8	3	.	.
COc1cc(OC)cc(-c2noc([C@H]3C[C@H](O)[C@@H](CO)O3)n2)c1	.	.	2	-4	.	.
CCOC(=O)N1CCN(Cc2ccc(O)c3ncccc23)CC1	2	2	.	.	3	.
COc1cccc(-c2oc3c(c2-c2ccc(OC)nc2)C(O)CCC3)c1 (stereo not drawn)	.	.	.	-5	.	.
CC(=O)N(C)C[C@@H]1Oc2ncc(Br)cc2C(=O)N([C@H](C)CO)C[C@@H]1C	.	.	-2	10	.	.
Cc1c(C(=O)OCC(O)=C(C#N)c2nc3ccccc3[nH]2)oc2ccc(Br)cc12	.	.	25	37*	.	2
O=c1c2sc3nc(N4CCOCC4)c4c(c3c2ncn1C(c1ccccc1)c1ccccc1)CCCC4	.	.	-1	32*	.	1
c1ccc(CN(Cc2ccccc2)C(c2ccnc3ccccc23)c2nnnn2-c2ccc3c(c2)OCCO3)cc1 (stereo not drawn)	.	.	.	40*	.	35
